# Compound activity (PubChem)
# RGS4 inh – Inhibitors of Regulator of G Protein Signaling (RGS) 4: qHTS | Regulator of G-protein signaling 4 (Homo sapiens), P49798 | Transcreener GDP fluorescence polarization, RGS4-accelerated GTP hydrolysis | Potency, µM (highest dose often 114 µM), for inactives: at the highest dose activity change, negative = inhibition, usual class: inhibitors | 390,000 compounds, 0.039% hits | AID 504845, 2011; further: on the % scale 0 is the no-effect control and ±100 the full control effect; nearly all actives have a fitted effect of over 75% in size
# Target sequence (P49798 whole entry, looked up): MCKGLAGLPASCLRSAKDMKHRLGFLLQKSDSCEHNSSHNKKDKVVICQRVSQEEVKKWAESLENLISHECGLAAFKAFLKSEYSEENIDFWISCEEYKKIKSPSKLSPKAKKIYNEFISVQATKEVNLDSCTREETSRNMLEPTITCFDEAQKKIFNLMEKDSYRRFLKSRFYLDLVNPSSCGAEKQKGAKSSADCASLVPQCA
#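 MLSMR compounds (23 nl, pin-transferred) preincubated 10 min at room temperature with a 500nM (2x) first reagent, then RGS4 at 900nM (2x) plus Transcreener GDP mix added; fluorescence polarization (620/688 nm) read before and after 90 min at 30 °C.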
# KB-V1 cytotox – qHTS assay for MDR1-selective chemotherapeutics: Primary screen using the drug-selected MDR subline cells KB-V1 | Potency, µM (top dose mostly 46.1 µM), most hits filed as cytotoxic | 400,000 compounds, 3.4% hits | KB-V1 MDR cells viability, CellTiter-Glo, 72 h; further: on the % scale 0 is the no-effect control and ±100 the full control effect; nearly all actives have a fitted effect of over 60% in size
#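 KB-V1 cells (P-gp-expressing MDR subline of KB-3-1) in phenol-red-free DMEM with 10% FBS were exposed to library compounds over a concentration series for 72 h at 37 degrees C. Viability read by CellTiter-Glo luminescence; concentration-effect curves fitted after normalization.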
# PTAP TSG101 blk – qHTS Assay for Iinhibitors of HIV-1 Budding by Blocking the Interaction of PTAP/TSG101 | Tumor susceptibility gene 101 protein (Homo sapiens), Q99816 | Fluorescence polarization, FITC-PTAP peptide / Tsg101 binding | Potency, µM (doses to about 115 µM), without a hit: top-dose activity change, negative = inhibition, most hits filed as inhibitors | 340,000 tested, under 10 active; active means well fitted inhibition curve with a large enough effect in the main read-out, with a control signal flat, not every such curve was filed as active; inconclusive means small, poorly fitted or top-dose-only effect, or effect the other way, or a change in a side signal; inactive means no such curve, though single readings can be large or run the other way; further: % of control where 0% means no effect
# Target sequence (Q99816 whole entry, looked up): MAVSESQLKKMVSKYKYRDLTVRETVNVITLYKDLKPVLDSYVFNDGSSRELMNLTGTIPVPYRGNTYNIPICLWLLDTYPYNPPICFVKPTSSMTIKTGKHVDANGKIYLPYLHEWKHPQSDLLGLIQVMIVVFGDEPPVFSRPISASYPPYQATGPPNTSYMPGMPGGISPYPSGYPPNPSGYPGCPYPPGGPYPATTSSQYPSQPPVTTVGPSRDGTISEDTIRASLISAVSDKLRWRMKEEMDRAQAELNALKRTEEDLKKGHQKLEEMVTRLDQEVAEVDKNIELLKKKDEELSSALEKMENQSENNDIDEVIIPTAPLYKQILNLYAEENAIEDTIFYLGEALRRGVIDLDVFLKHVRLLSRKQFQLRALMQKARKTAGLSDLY
#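 Fluorescence anisotropy tracks displacement of a FITC-tagged PTAP peptide (50 nM) from the Tsg101 binding domain (10 uM), following a 20 min room-temperature incubation at pH 7.5.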
# KB-3-1 cytotox – qHTS assay for MDR1-selective chemotherapeutics: Primary screen using the parental adenocarcinoma cell KB-3-1 | KB-3-1 viability, CellTiter-Glo ATP luminescence, 72 h | Potency, µM (doses to about 46.1 µM), actives largely listed as cytotoxic | 400,000 compounds, 1.4% hits | AID 1347075, 2019; further: on the % scale 0 is the no-effect control and ±100 the full control effect; nearly all actives have a fitted effect of over 60% in size
#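 Multi-concentration cytotoxicity screen in KB-3-1 cells grown in DMEM lacking phenol red with 10% FBS. After 72 h at 37 °C with compound, ATP-dependent luminescence was recorded.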
# MCF10A rerep – A quantitative high throughput screen for small molecules that induce DNA re-replication in MCF 10a normal breast cells | MCF 10A DNA re-replication, Hoechst nuclear intensity, 48 h | Potency, µM (top dose mostly 46.1 µM), without a hit: at the top dose activity, positive = re-replication, hits mostly activators | 350,000 compounds, 2.9% hits; further: % of control where 0% means no effect; nearly all actives have a fitted effect of over 50% in size
# SW480 rerep – A quantitative high throughput screen for small molecules that induce DNA re-replication in SW480 colon adenocarcinoma cells; SW480 DNA re-replication, Hoechst DNA content imaging, 48 h; Potency, µM (series often up to 46.1 µM), without a hit: top-dose re-replication activation, usual class: activators; 340,000 compounds, 1.8% hits; AID 624297, 2012; further: % of control where 0% means no effect; nearly all actives have a fitted effect of over 55% in size
#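 Readout is total intensity of Hoechst-stained nuclei, excited at 405 nm and collected at 500-530 nm. Compound treatment lasted 48 hr at 37 C in 5% CO2 before staining.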
# * hit, by the source's call; i = inactive; ? = inconclusive; / = not tested or not shown; ! = not confirmed by another sample; [ ] = remark or other dose. A selection: hits, their analogues and other compounds. The true share with any hit is near 6.6%. Unless noted, the call rests on the fitted dose curve; in most records, active means well fitted curve in the direction sought with a large enough effect; inconclusive means small, poorly fitted or top-dose-only effect, or another doubt; inactive means no such curve, though single readings can be large; an effect the other way counts as inactive or inconclusive. Potency means the concentration at half of the fitted maximal effect.
SMILES,RGS4 inh,KB-V1 cytotox,PTAP TSG101 blk,KB-3-1 cytotox,MCF10A rerep,SW480 rerep
CCc1cccc(NC(=O)CC(c2ccc(OC)cc2)N2Cc3ccccc3C2=O)c1 (configuration not stated),19.2%,/,/,/,/,/
COc1ccccc1NC(=O)C1=C(C)Nc2nc(SCc3ccc(Cl)cc3)nn2C1c1ccccc1Cl (configuration not stated),5.4%,i,/,i,/,/
CN(C)c1ncc(S(=O)(=O)c2ccccc2)c(-c2ccccc2Cl)n1,-14.2%,18.4µM*,-2.8%,i,-1.8%,0.9%
CCN(C(=O)C1CCN(S(=O)(=O)c2ccc3c(c2)CCCN3C(=O)C2CCC2)CC1)c1cccc(C)c1,-10.9%,i,/,i,/,/
Cc1ccc(S(=O)(=O)Nc2ccc3cn[nH]c3c2)c(C)c1,10.4%,i,-11.8%,i,15.6%,16.4µM*
CC(C)Cn1cnc2c(N)nc3ccccc3c21,0.7%,?,-1.2%,i,?,0.581µM*!
COc1cc(C(=O)Oc2c(CN3CCOCC3)cc(Cl)c3cccnc23)cc(OC)c1OC,-8.2%,?,-1.8%,?,?,?
O=c1cc(-c2ccccc2Cl)oc2c(NS(=O)(=O)c3cc(Cl)cc(Cl)c3O)ccc(O)c12,?,18.4µM*,/,?,-31.8%,20.4%
O=C(c1ccccc1Br)N1CCn2c1nc1ccccc12,7.7%,i,-3.2%,i,3.66µM*,-15.1%
Cc1noc(-c2ccc(NCc3ccccc3)c([N+](=O)[O-])c2)n1,9.4%,i,/,i,/,/
CCOC(=O)c1c(NC(=O)CN2CCCCC2)sc(CN(C)C)c1-c1ccccc1,-10.4%,i,-5.8%,i,25.9µM*,16.4µM*
CCc1ccccc1NC(=O)c1ccc2c(c1)CCCN2S(C)(=O)=O,7.3%,i,/,i,/,/
CCOC(=O)c1ccc(OCC2c3cc(OC)c(OC)cc3CCN2C(=O)Cc2ccc(F)cc2)cc1 (configuration not stated),11.3%,i,/,i,/,/
CC(C)(C)c1ccc(C(=O)Nc2ccc(NC(=O)c3ccco3)cc2)cc1,16.3%,i,-3.6%,i,13µM*,?
CCCN1CCc2c(sc(NC(=O)CCS(=O)(=O)c3ccccc3)c2C(=O)OC)C1,-18.3%,i,1.3%,i,18.4µM*,?
Cc1ccc(C(=O)C2CCN(CC(=O)NC3CCCCC3)CC2)cc1,4.5%,13µM*,0.1%,i,2.6%,5.6%
CCC1CN(C(=O)N2CCC(C(=O)NCc3cccc(C)c3)CC2)c2ccccc2O1 (configuration not stated),-1.4%,/,/,/,/,/
Cc1cc(S(=O)(=O)Nc2cc3c(cc2N2CCOCC2)n(C)c(=O)c(=O)n3C)ccc1F,-6.5%,i,/,i,/,/
CC(O)CNCCCOc1ccc(Cl)cc1C(C)(C)C (configuration not stated),2.2%,20.6µM*,-6.7%,?,10.8%,-17.2%
COc1cccc(C2CC(c3cccs3)=NN2C(=O)CCC(=O)O)c1OC (configuration not stated),-1.3%,i,-2.1%,i,-3.0%,-5.1%
COCCn1c(C)cc(/C=C(\C#N)C(=O)OCC(=O)Nc2ccc(S(N)(=O)=O)cc2)c1C,-13.2%,i,0.4%,i,16.4µM*,-33.3%
O=C1Nc2ccc3c(c2C1=Cc1cc2c(cc1Br)OCO2)OCO3,-2.2%,?,-9.7%,5.17µM*,5.17µM*,18.4µM*
CC(C)COc1ccc(C(=O)CCN2CCCCC2)cc1,-109.0%,i,0.7%,14.6µM*,11.6µM*,?
CN(C)c1ccc(C2C=Cc3ccccc32)c2ccccc12 (configuration not stated),/,i,/,i,/,/
COc1ccccc1NS(=O)(=O)c1cc(-c2cc(C)no2)ccc1OC,-18.9%,i,-3.3%,i,14.9%,-26.8%
SMILES,RGS4 inh,KB-V1 cytotox,PTAP TSG101 blk,KB-3-1 cytotox,MCF10A rerep,SW480 rerep
O=C(Nc1cccc(NC(=O)c2ccco2)c1)c1cccc(Br)c1,-12.2%,?,1.0%,i,7.1%,-7.6%
COC(=O)[C@@]12C[C@@H](CC(=O)NCC3CCCCC3)C(=O)N(Cc3cccc4ccccc34)C1=CCC(C)(C)C2,/,20.6µM*,/,?,/,/
CCN(C(=O)COC(=O)c1c2c(nc3ccccc13)/C(=C/c1ccccc1)CC(C)C2)C1CCS(=O)(=O)C1 (configuration not stated),21.7%,?,-1.3%,?,?,7.31µM*
CCCC(=O)N1CCN(c2ccc([N+](=O)[O-])cc2Cl)CC1,22.5%[11.4 µM],i,-4.8%,i,-3.5%,-2.9%
Cc1ccc(Nc2nc(CSc3nnc(-c4ccc(F)cc4)n3C)cs2)cc1,-38.2%,6.51µM*,0.5%,?,13.2%,?
COc1ccc2c(c1)C(=O)CC2,/,i,/,i,/,/
Cc1c(C(=O)Nc2cccc(C(F)(F)F)c2)oc2ccc3c(c12)C(=O)CC(C)(C)O3,-11.1%,?,/,i,/,/
Cc1c2c(n3c(nc4ccccc43)c1C#N)N(CCN(C)C)CC2,4.6%,i,0.1%,i,16.4µM*,9.2µM*
COc1ccc(C(=O)NCC(c2cccnc2)N2CCN(c3ccccc3)CC2)cc1OC (configuration not stated),-2.3%,i,-5.0%,5.17µM*,9.0%,1.7%
COc1cc2c3c(c1)C(C)=CC(C)(C)N3C(=O)C2=O,-28.3%,i,-7.8%,i,?,10.3µM*
O=C(CCN1C(=O)/C(=C\c2ccccc2)SC1=S)NCCCN1CCOCC1,8.3%,?,-3.5%,i,?,-2.0%
COc1ccc2nc(N/C(N)=N/S(C)(=O)=O)nc(C)c2c1,3.1%[11.4 µM],2.06µM*,-1.1%,8.2µM*,?,-2.1%
O=C(COc1ccccc1Cl)Nc1ccc2[nH]c(=O)[nH]c2c1,0.1%,0.517µM*,-0.1%,1.46µM*,-0.1%,-7.2%
COc1ccc(S(=O)(=O)N2Cc3ccccc3CC2C(=O)Nc2nccs2)cc1OC (configuration not stated),-36.8%,?,1.7%,i,13.1%,-0.8%
CCOC(=O)c1cc2c(C)n(-c3ccc(C)cc3)c(C)c2ccc1=O,-15.2%,5.8µM*,-1.5%,20.6µM*,12.4%,?
COc1ccc(-c2onc(C)c2C)cc1S(=O)(=O)Nc1cc(Cl)ccc1C,10.0%,/,/,/,/,/
Cc1ccc2c(c1)NC(=O)[C@@]1(C)[C@@H](c3ccccc3)[C@H]3COc4ccccc4[C@@H]3N1C2=O,-5.4%,i,-3.5%,i,-8.1%,1.7%
CN(CC(=O)O)c1ccc(/C=C/c2ccnc3ccccc23)cc1,/,?,/,i,/,/
C[C@H](NC(=O)/C(C#N)=C/c1ccc(O)c(O)c1)c1ccccc1,i,/,/,/,/,/
